The list is not random: actives were taken first. Their share in the collection is about 2.5%.
Myc binder – binders of human c-Myc, primary screen, biochemical, small molecule microarray, anti-His fluorescence; His-c-Myc binding; calls only; 17,000 compounds, 1.5% hits;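 active means spot fluorescence over background with P-value below 7% in all four replicate spots, showing protein binding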
STAT3 SMM – STAT3 binders, primary screen, biochemical, small molecule microarray, single point, set 2; Signal transducer and activator of transcription 3 (Homo sapiens), P40763; AID 624138, 2012; calls only; 17,000 compounds, 0.2% hits; His-STAT3 binding, anti-His fluorescence;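 active means compounds whose four printed spots each show fluorescence over background unusually high for their array block, chance value under 7%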
NFkB binder – binders of NF-kB p50 subunit, primary screen, biochemical, small molecule microarray, anti-His fluorescence; calls only; 17,000 compounds, 1.3% hits; Nuclear factor NF-kappa-B p105 subunit (Homo sapiens), P19838; AID 624139, 2012; anti-His fluorescence binding;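 active means spot fluorescence over background significantly raised, with a chance value under 7% in all four replicate spots of the compound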;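 further: probe protein is his-tagged human p50 processed subunit at 1 µg/ml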
mut p53 SMM – binders of human mutant p53, primary screen, biochemical, small molecule microarray, anti-GST fluorescence. AID 624136, 2012. calls only. small molecule microarray binding. 17,000 compounds, 0.4% hits;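 active means compounds whose four printed spots each glow above background more than chance allows, each with a p-value under 7%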
Each line names hits and unclear results; the compound was inactive in the other large screens.

COc1ccc(CN(C)C[C@H]2OCCCC[C@H](C)Oc3ccc(NC(=O)Nc4c(C)noc4C)cc3C(=O)N([C@H](C)CO)C[C@@H]2C)cc1	Myc binder active
O=C(O)Cn1nnnc1-c1ccc(F)cc1	Myc binder active, NFkB binder active
C=CC[C@]1(C(=O)NCCCOC)COC(c2ccc(OCCCO)cc2)=N1	Myc binder active, NFkB binder active
C[C@H]1CN([C@@H](C)CO)C(=O)c2cccc(NC(=O)Nc3ccc(C(F)(F)F)cc3)c2O[C@@H]1CN(C)C(=O)NC1CCCCC1	STAT3 SMM active
C[C@H]1CN([C@@H](C)CO)C(=O)CCCn2cc(nn2)CO[C@H]1CN(C)S(=O)(=O)c1cccs1	none
Cc1noc(C)c1S(=O)(=O)N(C)C[C@H]1OCCCC[C@@H](C)Oc2ccc(N(C)C)cc2C(=O)N([C@@H](C)CO)C[C@@H]1C	Myc binder active, STAT3 SMM active, NFkB binder active
COc1cc(OC)nc(NC(=O)CSc2nc3ccccc3s2)n1	none
C[C@H](CO)N1C[C@H](C)[C@@H](CN(C)C(=O)Nc2ccc(F)cc2)Oc2ccc(NS(=O)(=O)c3ccc(Cl)cc3)cc2CC1=O	none
C[C@H]1CCCCO[C@@H](CN(C)Cc2ccccc2)[C@@H](C)CN([C@@H](C)CO)C(=O)c2cc(NC(=O)Nc3ccc4c(c3)OCO4)ccc2O1	none
COc1ccc(-c2noc(CC(=O)O)c2-c2ccc(OC)cc2)cc1	Myc binder active
C[C@H](CO)N1C[C@H](C)[C@H](CN(C)C)OCCCC[C@H](C)Oc2ccc(NC(=O)Nc3cccc4ccccc34)cc2C1=O	none
O=C1O[C@H](c2ccccc2)[C@H](c2ccccc2)N2[C@H]1[C@@H](C(=O)N1CCN(c3ncccn3)CC1)[C@]1(C(=O)Nc3ccc(C#CC4=CCCCC4)cc31)[C@H]2c1ccccc1OCCO	none
COc1ccc(CCNC(=S)Nc2ccncc2)cc1OC	none
C[C@H]1CCCCO[C@H](CN(C)Cc2ccncc2)[C@@H](C)CN([C@@H](C)CO)C(=O)c2cc(NC(=O)Nc3ccccc3)ccc2O1	none
CC(C)NC(=O)Nc1ccc2c(c1)C(=O)N([C@@H](C)CO)C[C@@H](C)[C@H](CN(C)Cc1ccccc1)OCCCC[C@H](C)O2	Myc binder active, NFkB binder active
COC(=O)C(CC#Cc1ccc2c(c1)[C@]1(C(=O)N2)[C@H](C(=O)N2CCN(c3ncccn3)CC2)[C@H]2C(=O)O[C@H](c3ccccc3)[C@H](c3ccccc3)N2[C@@H]1c1ccc(OCCO)cc1)C(=O)OC	NFkB binder active
COc1ccccc1CN1CC(C(=O)O)CC1=O (stereo unspecified)	Myc binder active
C[C@H](CO)N1C[C@H](C)[C@H](CN(C)Cc2ccccc2)OCCCC[C@H](C)Oc2ccc(NS(=O)(=O)c3ccccc3)cc2C1=O	mut p53 SMM active
COC(=O)c1cc(C)sc1NC(=S)NC(C)c1cn(C)nc1C (stereo unspecified)	none
C[C@@H]1CCCCO[C@H](CN(C)S(=O)(=O)c2ccc(F)cc2)[C@H](C)CN([C@@H](C)CO)C(=O)c2cc(NC(=O)c3ccncc3)ccc2O1	none
CC1(C)CC[C@@]2(C(=O)O[C@@H]3O[C@H](CO)[C@@H](O)[C@H](O)[C@H]3O)C(C1)C1=CCC3[C@@]4(C)CC[C@@H](O[C@@H]5O[C@H](C(=O)O)[C@@H](O[C@@H]6OC[C@@H](O)[C@H](O)[C@H]6O)[C@H](O)[C@H]5O)C(C)(C)C4CC[C@@]3(C)[C@]1(C)C[C@H]2O (stereo partly specified)	none
C[C@@H]1CN([C@H](C)CO)C(=O)c2cccc(NC(=O)Nc3ccc(C(F)(F)F)cc3)c2O[C@@H]1CN(C)S(C)(=O)=O	none
O=C(CNS(=O)(=O)c1ccccc1)Nc1ccc2c(c1)OCCO2	none
C[C@H]1CCCCO[C@@H](CN(C)C(=O)C2CCCCC2)[C@@H](C)CN([C@@H](C)CO)C(=O)c2cc(NS(=O)(=O)c3ccccc3)ccc2O1	none
C=CCN1Cc2ccccc2[C@H]2OC(c3ccc(OCCCO)cc3)=N[C@@]2(CC=C)C1=O	mut p53 SMM active
C[C@H]1CCCCO[C@H](CN(C)C(=O)c2ccccc2)[C@@H](C)CN([C@@H](C)CO)C(=O)c2cc(NC(=O)Nc3ccc4c(c3)OCO4)ccc2O1	mut p53 SMM active
CC12N=C3SCc4ccccc4CN3[C@H](c3ccccc3O1)[C@H]2CO	none
[N-]=[N+]=NCc1ccccc1C[C@@]1(C(=O)N2CCOCC2)N=C(c2ccc(OCCCO)cc2)O[C@@H]1c1ccccc1	none
C[C@H](CO)N1C[C@H](C)[C@@H](CN(C)CC2CC2)Oc2ccc(NC(=O)Cc3ccccc3)cc2CC1=O	none
C[C@@H]1CN([C@@H](C)CO)C(=O)Cc2cc(NS(=O)(=O)c3cn(C)cn3)ccc2O[C@H]1CN(C)S(=O)(=O)c1cn(C)cn1	none
C[C@H]1CN([C@@H](C)CO)C(=O)c2cc(NC(=O)C3CC3)ccc2O[C@H]1CN(C)Cc1ccc(Cl)c(Cl)c1	none
C[C@H]1CCCCO[C@H](CN(C)C(=O)C2CCCCC2)[C@@H](C)CN([C@@H](C)CO)C(=O)c2cc(NS(=O)(=O)c3ccccc3)ccc2O1	Myc binder active, NFkB binder active
CC(=O)C1=C(C)N(CC2CCCO2)C(=O)C1(NC(=O)c1ccc(C(C)(C)C)cc1)C(F)(F)F (stereo unspecified)	none
CC1(C)CC[C@]2(C(=O)O[C@@H]3O[C@H](CO)[C@@H](O)[C@H](O)[C@H]3O)CC[C@]3(C)C(=CCC4[C@@]5(C)CC[C@H](O[C@@H]6OC[C@H](O)[C@H](O)[C@H]6O[C@@H]6O[C@H](CO)[C@@H](O)[C@H](O)[C@H]6O[C@@H]6OC[C@H](O)[C@H](O)[C@H]6O)[C@@](C)(CO)C5CC[C@]43C)C2C1 (stereo partly specified)	NFkB binder active
COc1ccc(Cl)cc1NC(=S)NCCn1cc(Cl)cn1	Myc binder active
C[C@H](CO)N1C[C@H](C)[C@H](CN(C)Cc2ccncc2)Oc2ncc(C#Cc3ccc(F)cc3)cc2C1=O	none
CCn1cc(C(C)NC(=S)Nc2cccc([N+](=O)[O-])c2)c(C)n1 (stereo unspecified)	Myc binder active
NC(=O)[C@@H]1[C@H]2C(=O)O[C@H](c3ccccc3)[C@H](c3ccccc3)N2[C@H](c2ccc(OCCO)cc2)[C@@]12C(=O)Nc1ccc(C#CC3(O)CCCCCC3)cc12	none
Cc1noc(C)c1S(=O)(=O)N(C)C[C@@H]1OCCCC[C@@H](C)Oc2ccc(N(C)C)cc2C(=O)N([C@@H](C)CO)C[C@@H]1C	none
COc1ccc(OC)c(-c2nc(C)sc2CC(=O)O)c1	none
C[C@H]1CN([C@@H](C)CO)C(=O)c2cc(NS(=O)(=O)c3cccs3)ccc2O[C@H]1CN(C)C(=O)Nc1ccc2c(c1)OCO2	none
Cc1ccc(S(=O)(=O)Nc2ccc3c(c2)C(=O)N([C@@H](C)CO)C[C@H](C)[C@@H](CN(C)C(=O)CCC(F)(F)F)OCCCC[C@H](C)O3)cc1	NFkB binder active
C[C@@H]1CN([C@H](C)CO)C(=O)c2cccc(NS(=O)(=O)c3ccc(Cl)cc3)c2O[C@@H]1CN(C)Cc1ccc(C(=O)O)cc1	none
CNC[C@@H]1Oc2ccc(NS(=O)(=O)c3cn(C)cn3)cc2CC(=O)N([C@H](C)CO)C[C@@H]1C	NFkB binder active

From PubChem BioAssay
